Experimental data published in PubChem BioAssay AID720704 (The Scripps Research Institute Molecular Screening Center, 2013).
Out of some 370,000 compounds screened, about 660 (0.18%) were called active. This excerpt belongs to a sample that is enriched for actives. Unmarked numbers belong to inactive results. Rule as the data show it: active = inhibition above about 11%; inactive = the rest.

Target: 1-phosphatidylinositol 4,5-bisphosphate phosphodiesterase beta-3 (Homo sapiens) (UniProt Q01970)
Test: phospholipase C beta3 enzyme inhibition – biochemical, fluorescence, primary screen (AID 720704);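 also: 0% = median of compound wells on plate and 100% = full blocker control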
Conditions: Purified PLC-beta3, fluorogenic substrate, at 12.2 µM, active compounds read high

Sequence of 1-phosphatidylinositol 4,5-bisphosphate phosphodiesterase beta-3 (Homo sapiens) (Q01970 whole entry, looked up): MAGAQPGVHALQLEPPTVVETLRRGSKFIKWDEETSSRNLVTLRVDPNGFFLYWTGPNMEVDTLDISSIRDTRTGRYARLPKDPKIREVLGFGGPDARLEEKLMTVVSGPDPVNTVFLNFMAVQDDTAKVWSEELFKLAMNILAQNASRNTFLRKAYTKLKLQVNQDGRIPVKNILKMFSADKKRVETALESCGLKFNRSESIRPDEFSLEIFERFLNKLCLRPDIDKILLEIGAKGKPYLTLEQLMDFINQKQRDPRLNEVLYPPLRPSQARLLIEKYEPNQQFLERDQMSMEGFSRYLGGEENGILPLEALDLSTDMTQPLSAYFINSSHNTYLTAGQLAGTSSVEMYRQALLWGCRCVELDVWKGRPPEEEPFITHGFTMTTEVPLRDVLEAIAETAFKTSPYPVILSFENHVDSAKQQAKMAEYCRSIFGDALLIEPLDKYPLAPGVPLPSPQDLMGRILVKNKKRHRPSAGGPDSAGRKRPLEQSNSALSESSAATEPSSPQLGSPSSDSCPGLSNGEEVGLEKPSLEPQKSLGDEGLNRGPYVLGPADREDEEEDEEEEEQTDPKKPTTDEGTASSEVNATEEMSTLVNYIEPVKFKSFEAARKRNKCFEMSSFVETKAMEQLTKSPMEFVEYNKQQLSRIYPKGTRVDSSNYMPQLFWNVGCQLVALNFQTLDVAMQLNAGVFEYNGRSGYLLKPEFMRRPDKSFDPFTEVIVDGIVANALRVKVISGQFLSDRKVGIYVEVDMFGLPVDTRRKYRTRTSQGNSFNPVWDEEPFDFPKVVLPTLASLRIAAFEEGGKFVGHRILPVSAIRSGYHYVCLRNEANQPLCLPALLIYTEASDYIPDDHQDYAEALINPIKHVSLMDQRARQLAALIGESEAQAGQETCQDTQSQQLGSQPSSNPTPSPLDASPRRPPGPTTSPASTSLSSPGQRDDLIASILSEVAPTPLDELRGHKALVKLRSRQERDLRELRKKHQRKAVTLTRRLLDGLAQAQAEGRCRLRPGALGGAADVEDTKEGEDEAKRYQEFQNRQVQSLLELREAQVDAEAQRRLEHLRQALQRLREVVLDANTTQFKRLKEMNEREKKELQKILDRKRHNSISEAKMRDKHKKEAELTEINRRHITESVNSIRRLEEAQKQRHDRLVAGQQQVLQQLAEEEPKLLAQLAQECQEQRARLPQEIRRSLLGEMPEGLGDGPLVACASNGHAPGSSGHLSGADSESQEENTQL

Q: For `CCCOc1cccc(C(=O)Nc2ccccc2C(=O)N2CCN(C)CC2)c1`, which inhibition is on record?
A: The inhibition was -3.82%.

Q: How did the inhibition turn out when `COc1ccc(CC(NC(C)=O)C(=O)NC2CCN(C(=O)c3ccc(OC)c(OC)c3)CC2)cc1OC` (stereo not given) was run?
A: The inhibition was 2.51%.

Q: For `Cn1ncc2c(Nc3cccc4ccccc34)ncnc21`, which inhibition is on record?
A: The inhibition was -6.23%.

Q: For `NC(=O)C1CC=CCC1C(=O)OCC(Cl)=C(Cl)Cl` (stereo not given), which inhibition is on record?
A: The inhibition was -21%.

Q: `O=C(NC1CC1)C1CCCN(C(=O)NC2CCCCC2)C1` (stereo not given) was tested. Which inhibition did it give?
A: Its inhibition is -7.45%.

Q: `COC(=O)C1=C(N)Oc2cc(C)oc(=O)c2C1c1cccnc1` (stereo not given) was tested. Which inhibition did it give?
A: Its inhibition is -0.05%.

Q: Which inhibition does the source give for `CN1CCN(C(=O)Cn2c(C(F)(F)F)nc3ccccc32)CC1` here?
A: The inhibition was 5.24%.

Q: With `NNC(=O)C1CC(O)CN1S(=O)(=O)c1ccc(Cl)cc1` (stereo not given) as the compound, how does the inhibition read?
A: The inhibition was -6.44%.

Q: Which inhibition does the source give for `CCOC(=O)c1cnc(SCc2nc(N)nc(Nc3ccc(OC)cc3)n2)nc1N` here?
A: The inhibition was 0.61%.

Q: For `CC(N=Cc1nc(-c2ccccc2)oc1O)c1ccccc1` (stereo not given), which inhibition is on record?
A: Its inhibition is 15.1% (active).

Q: How did the inhibition turn out when `Cc1cc(C)c(OCC(=O)N(Cc2cccs2)C2CCS(=O)(=O)C2)c(C)c1` (stereo not given) was run?
A: The inhibition was -6.39%.

Q: Which inhibition does the source give for `CSCCC(NC(=O)COc1ccccc1)C(=O)N1CCN(c2cccc(C(F)(F)F)c2)CC1` (stereo not given) here?
A: Its inhibition is -10.1%.

Q: For `O=C(COC(=O)c1ncc(Cl)c(Cl)c1Cl)NNC(=O)c1ccccc1`, which inhibition is on record?
A: The inhibition was -12.2%.

Q: For `CC[C@]12c3[nH]c4ccc(Cl)cc4c3CCN1C(=O)[C@@H](CC(=O)NCCCOC)C[C@@H]2C(=O)N1CCN(C(=O)C2CC2)CC1`, which inhibition is on record?
A: Its inhibition is -4.01%.

Q: `O=C(COc1ccc(Cl)cc1)N1CCN(c2cccc(C(F)(F)F)c2)CC1` was tested. Which inhibition did it give?
A: Its inhibition is 13.8% (active).

Q: Which inhibition does the source give for `O=C(CSc1nc2ccccc2o1)N1c2ccccc2Sc2ccc(Cl)cc21` here?
A: Its inhibition is -0.49%.

Q: Which inhibition does the source give for `COc1ccc(NC(=O)C[C@H]2C(=O)N(CCc3ccccc3)C[C@@H]2C)cc1` here?
A: Its inhibition is 4.39%.

Q: Which inhibition does the source give for `COc1ccc(C(=O)NC2CC2)cc1OC1CCN(Cc2ccc(SC)cc2)CC1` here?
A: The inhibition was -5.08%.

Q: Which inhibition does the source give for `Nc1cc(N2CCCCCC2)c2nonc2c1[N+](=O)[O-]` here?
A: The inhibition was -10.7%.

Q: With `COc1cc(OC)cc(C(=O)OCC(=O)Nc2sccc2C(N)=O)c1` as the compound, how does the inhibition read?
A: Its inhibition is -6.31%.

Q: Which inhibition does the source give for `Cc1cccc([C@H]2[C@@H]3C=CC[C@@H](C)[C@@H]3C(=O)N2Cc2ccccc2)c1` here?
A: Its inhibition is -3.88%.

Q: For `Cc1nnc(SC(C)C(=O)Nc2ccc(S(=O)(=O)NC3CCCCC3)cc2)s1` (stereo not given), which inhibition is on record?
A: The inhibition was 4.91%.

Q: For `CCN1CN(Cc2ccccc2)CNC1=S`, which inhibition is on record?
A: The inhibition was 6.18%.

Q: Which inhibition does the source give for `CCOC(=O)c1cccc(NC(=O)CCc2nnc3ccc(N4CCOCC4)nn23)c1` here?
A: Its inhibition is -10.3%.

Q: For `Cc1cc2c(cc1C)NC(c1ccccn1)C1=C(CC(C)(C)CC1=O)N2` (stereo not given), which inhibition is on record?
A: The inhibition was -15%.

Q: `Cc1nc(Nc2ccccc2C)c2cnn(C)c2n1` was tested. Which inhibition did it give?
A: Its inhibition is 13.1% (active).

Q: With `CC(C)(C)OC(=O)Nc1ccc([C@@H](NC(=O)OC(C)(C)C)C(=O)OC(C)(C)C)cc1` as the compound, how does the inhibition read?
A: The inhibition was 6.19%.

Q: Which inhibition does the source give for `O=C1NC2(CCCCC2)N=C1c1ccccc1` here?
A: The inhibition was 10%.

Q: Which inhibition does the source give for `COc1ccc(NC(=O)CCC(=O)N2CCN(S(=O)(=O)c3ccc(C)cc3)CC2)c(OC)c1` here?
A: The inhibition was -5.05%.

Q: With `Cc1cc2nc(SCCN3CCOCC3)[nH]c2cc1C` as the compound, how does the inhibition read?
A: Its inhibition is 10.8% (active).

Q: `CCC(=O)c1ccc(OCC(=O)OCC(=O)N2CCc3ccccc3C2)cc1` was tested. Which inhibition did it give?
A: Its inhibition is -10.2%.

Q: How did the inhibition turn out when `CO[C@@H]1CN(C)C(=O)c2cc(NC(=O)Nc3cc(F)ccc3F)ccc2OC[C@H](C)N(C(=O)c2ccccn2)C[C@@H]1C` was run?
A: The inhibition was -2.49%.

Q: With `Oc1oc(-c2ccccc2Br)nc1/C=N/c1ccccn1` as the compound, how does the inhibition read?
A: The inhibition was -19.8%.

Q: For `CCCCNC(=O)C1CCCNC1=O` (stereo not given), which inhibition is on record?
A: Its inhibition is 1.97%.

Q: With `O=C(NCc1ccco1)c1nn2cccnc2c1Cl` as the compound, how does the inhibition read?
A: The inhibition was -10.8%.

Q: How did the inhibition turn out when `O=[N+]([O-])c1cc([N+](=O)[O-])c2cccnc2c1O` was run?
A: The inhibition was -4.85%.

Q: How did the inhibition turn out when `Cn1ncc2c(NNC(=O)Cc3cccc4ccccc34)ncnc21` was run?
A: Its inhibition is 1.27%.

Q: `CN1C(CC(=O)Nc2ccc(Br)cc2)c2ccccc2CC1(C)C` (stereo not given) was tested. Which inhibition did it give?
A: Its inhibition is -1.47%.

Q: Which inhibition does the source give for `CCO[C@@H]1OC(C(=O)NC2CC2)=C[C@H](C)[C@H]1CCCO` here?
A: The inhibition was 1.08%.

Q: How did the inhibition turn out when `C=CC[C@@H](CC(=O)NCCO)C(=O)N[C@H](C)COC(=O)[C@@H](CC=C)CC(=O)OC(C)(C)C` was run?
A: The inhibition was 12.3% (active).

Q: For `CCCC/S(C)=N/S(=O)(=O)c1ccc(C)cc1` (stereo not given), which inhibition is on record?
A: Its inhibition is 3.14%.

Q: For `Cc1cc(NC(=O)COC(=O)c2ccc(F)c(S(=O)(=O)N3CCOCC3)c2)no1`, which inhibition is on record?
A: Its inhibition is 11.6% (active).

Q: How did the inhibition turn out when `CC1CCN(S(=O)(=O)c2ccc(S(=O)(=O)NCc3cccnc3)cc2)CC1` was run?
A: The inhibition was -6.19%.

Q: `Cc1cc(Cl)ccc1OCCCC(=O)Nc1cccc(-n2cnnn2)c1` was tested. Which inhibition did it give?
A: Its inhibition is -7.06%.

Q: Which inhibition does the source give for `Cc1ccc(/C=N/NC(=O)CSc2nc3ccccc3o2)cc1` here?
A: Its inhibition is 11.3% (active).

Q: For `COc1ccccc1/C=N\Nc1cc(C)nc(-n2nc(C)cc2C)n1`, which inhibition is on record?
A: Its inhibition is 11.2% (active).

Q: How did the inhibition turn out when `COc1ccc(C)cc1NC(=O)CSc1nnc(CC(=O)Nc2ccccc2F)n1C` was run?
A: Its inhibition is -4.5%.

Q: With `Cc1ccc(NC(=O)C(C)OC(=O)Cc2c[nH]c3ccccc23)cc1S(=O)(=O)N1CCOCC1` (stereo not given) as the compound, how does the inhibition read?
A: Its inhibition is -3.66%.

Q: For `CC1=C(C)C(=O)OC(C(C)C2CCC3C4CC=C5CC(OC6OC(COC7OC(CO)C(O)C(O)C7O)C(O)C(O)C6O)CC(O)C5(C)C4CCC23C)C1` (stereo not given), which inhibition is on record?
A: Its inhibition is 4.96%.

Q: `CCC1C(C#N)=C(SC)NC2=C1C(=O)CC(C)(C)C2` (stereo not given) was tested. Which inhibition did it give?
A: The inhibition was -65.6%.

Q: Which inhibition does the source give for `CC(=O)N1c2ccc(S(=O)(=O)N3CCCC(C(=O)NCc4ccc(Cl)cc4)C3)cc2CC1C` (stereo not given) here?
A: Its inhibition is -2.78%.

Q: For `CC1=C(C(=O)N2CCOCC2)CC(CC(=O)NCc2cccc3ccccc23)C(=O)N1CCC1=CCCCC1` (stereo not given), which inhibition is on record?
A: The inhibition was 3.78%.

Q: For `COc1ccc(Br)cc1CN(C)C(=O)C1CC(=O)N(C2CCCC2)C1` (stereo not given), which inhibition is on record?
A: The inhibition was -3.09%.

Q: `O=C1NCC(Nc2ccccc2)C(=O)N1` (stereo not given) was tested. Which inhibition did it give?
A: Its inhibition is 1.2%.

Q: `O=C(CN(CC1CCCO1)C(=O)CNS(=O)(=O)c1ccc(F)cc1)NCc1ccco1` (stereo not given) was tested. Which inhibition did it give?
A: The inhibition was 1.51%.

Q: How did the inhibition turn out when `Cc1ccc(C2CC(c3cccc(NS(C)(=O)=O)c3)=NN2S(C)(=O)=O)cc1` (stereo not given) was run?
A: Its inhibition is 0.24%.

Q: With `CCOc1ccc(OCC)c(NC(=O)CSc2nnc(Cn3cnc4ccccc43)n2C)c1` as the compound, how does the inhibition read?
A: Its inhibition is 12.1% (active).

Q: With `C=CC[C@@H](CC(=O)N[C@@H](CO)Cc1ccccc1)C(=O)N[C@H](COC(=O)[C@H](CC=C)CC(=O)OC(C)(C)C)Cc1ccccc1` as the compound, how does the inhibition read?
A: Its inhibition is 2.78%.

Q: For `O=C1CCN(Cc2ccccc2)CCN1[C@H](CSc1ccccc1)c1ccccc1`, which inhibition is on record?
A: Its inhibition is -6.78%.

Q: For `CC1C(=O)Nc2ccccc2N1C(=O)c1c(F)cccc1F` (stereo not given), which inhibition is on record?
A: The inhibition was -2.5%.
